Experimental data reported in PubChem BioAssay (Tox21).
Records with an inconclusive call do not appear. Where a call stands in place of a potency, no number is given. Calls of active or inactive are those of the source. The call rests on the fitted dose curve; in most records, active means well fitted cell-killing curve with a large enough effect in the repeat runs; inconclusive means weak or mixed curves; inactive means flat fitted curve, though single readings scatter.

experiment: qHTS RealTime-Glo MT Cell Viability Assay in HepG2 cells - 8 hour (AID 1224873); settings: RealTime-Glo luminescence; series mostly up to 76.8 µM; further: nearly all actives have a fitted effect of over 55% in size
Source text: National Center for Advancing Translational Sciences [NCATS]
NIH Chemical Genomics Center [NCGC]
U.S. Environmental Protection Agency [EPA]
National Institutes of Environmental Health Sciences [NIEHS]
National Toxicology Program [NTP]
U.S. Food and Drug Administration [FDA]
Measure of cell viability is critical in the cell-base assay. Analysis of cell viability is necessary for the characterization of cell responses to cytotoxic drugs and environmental stress. A RealTime-Glo MT Cell Viability Assay to monitor cell viability in real time of continues cell culture during 40 hours of compound treatment was used to screen Tox21 10K library compounds in HepG2 cells. The RealTime-Glo MT Cell Viability Assay is a nonlytic, homogeneous, bioluminescent method to measure cell viability in real time using a simple, plate-based method. The assay involves adding NanoLuc luciferase and a cell-permeant prosubstrate to cells in culture. Viable cells reduce the proprietary prosubstrate to generate a substrate for NanoLuc luciferase. This substrate diffuses from cells into the surrounding culture medium, where it is rapidly used by the NanoLuc Enzyme to produce a luminescent signal. The signal correlates with the number of viable cells, making the assay well suited for cytotoxicity studies.
Tox21 Assay Protocol Summary:
The mixture of HepG2 cell suspension and reagents were dispensed at 600cells/6 ul/well in 1536-well tissue culture treated black solid bottom plates using a Multidrop dispenser. After the assay plates were incubated at a 37 C/5% CO2 incubator for 5 hours, 23 nL of compounds dissolved in DMSO, positive and negative controls was transferred to the assay plate by a pintool work station. The plates were incubated at 37 C for 40 hours. The luminescence intensity were measured at 0h, 8h, 16h, 24h, 32h and 40h time points using ViewLux plate reader during compound treatment.
Potency means the concentration at half of the fitted maximal effect.

Row | Structure (SMILES) | Potency
1 | CCC(CC)Nc1ccc(C)c(C)c1 | inactive
2 | C[N+](C)(C)CCOC(=O)CCC(=O)OCC[N+](C)(C)C | inactive
3 | C=C(C)C(=O)OCC | inactive
4 | Cc1ccc(N=Nc2c(O)c(C(=O)O)cc3ccccc23)c(S(=O)(=O)O)c1 | inactive
5 | O=C(OCCCCCCOC(=O)c1ccccc1)c1ccccc1 | inactive
6 | Nc1ccccc1S(=O)(=O)c1ccccc1 | inactive
7 | NCc1ccccc1Sc1ccccc1CO | inactive
8 | CCO[Si](CCCCl)(OCC)OCC | inactive
9 | OCc1cc(C(O)CNCCCCCCOCCCCc2ccccc2)ccc1O (stereo not given) | inactive
10 | COCCCN1CCC(NC(=O)c2cc(Cl)c(N)c3c2OCC3)CC1 | inactive
11 | CCCCCCc1ccc(-c2ccc(C#N)cc2)cc1 | inactive
12 | CCCCOC(=O)CCCCCCCC(=O)OCCCC | inactive
13 | Brc1c2ccccc2cc2ccccc12 | inactive
14 | COCC(C)OC(C)=O (stereo not given) | inactive
15 | CN(C)CCOC(c1ccccc1)c1ccc(Br)cc1 (stereo not given) | inactive
16 | O=[N+]([O-])c1ccc(NCCO)c(OCCO)c1 | inactive
17 | O=C(NCC1CN(c2ccc(N3CCOCC3=O)cc2)C(=O)O1)c1ccc(Cl)s1 (stereo not given) | inactive
18 | CCOc1ccc(O)cc1 | inactive
19 | O=C1OC(CN2CCOCC2)CN1/N=C/c1ccc([N+](=O)[O-])o1 (stereo not given) | inactive
20 | O=C(O)C1(C(=O)Nc2ccc(Cl)cc2Cl)CC1 | inactive

Row | Structure (SMILES) | Potency
21 | CCC(=O)O[C@]1(C(=O)CCl)[C@@H](C)C[C@H]2[C@@H]3CCC4=CC(=O)C=C[C@]4(C)[C@@]3(F)[C@@H](O)C[C@@]21C | inactive
22 | c1ccc(-c2ccccn2)nc1 | inactive
23 | COc1ccc(-c2nc3ccc(C4=NNC(=O)CC4C)cc3[nH]2)cc1 (stereo not given) | inactive
24 | Nc1c(CC(=O)O)cccc1C(=O)c1ccc(Br)cc1 | inactive
25 | Cc1cc(C(=O)O)ccc1[N+](=O)[O-] | inactive
26 | CCCCc1nc2cccnc2n1Cc1ccc(-c2ccccc2-c2nnn[nH]2)cc1 | inactive
27 | CCOC(=O)C(F)(F)F | inactive
28 | CNCCCN1c2ccccc2CCc2ccccc21 | inactive
29 | Nc1ccc(S(=O)(=O)Nc2ccccc2)cc1 | inactive
30 | c1ccc(CNCCNCc2ccccc2)cc1 | inactive
31 | CC(C)CC(=O)C1C(=O)c2ccccc2C1=O | inactive
32 | COc1ccc(C)cc1[N+](=O)[O-] | inactive
33 | CN1CCC(=C2c3ccccc3Sc3ccccc32)CC1 | inactive
34 | C[N+]1(CC2COC(c3ccccc3)(C3CCCCC3)O2)CCCCC1 (stereo not given) | inactive
35 | Cc1ccc(C(=O)Oc2ccc(C(O)CNC(C)(C)C)cc2OC(=O)c2ccc(C)cc2)cc1 (stereo not given) | 21.3 µM (active)
36 | Nc1ncn([C@H]2C[C@H](O)[C@@H](CO)O2)c(=O)n1 | inactive
37 | CC1(c2ccccc2)OC(C(=O)O)=CC1=O (stereo not given) | inactive
38 | CCCn1cnc2c1c(=O)n(CCCCC(C)=O)c(=O)n2C | inactive
39 | C[N+]1(C)CCC(OC(=O)C(O)(c2ccccc2)C2CCCC2)C1 (stereo not given) | inactive
40 | CN(C)CCN(Cc1ccc(Cl)cc1)c1ccccn1 | inactive
